The values that follow come from PubChem BioAssay (NCATS).

Results filed as inconclusive are left out. The source made the active and inactive calls. Unless noted, the call rests on the fitted dose curve; in most records, active means well fitted curve in the direction sought with a large enough effect; inconclusive means small, poorly fitted or top-dose-only effect, or another doubt; inactive means no such curve, though single readings can be large; an effect the other way counts as inactive or inconclusive.

In test [1] the target is Lysosomal acid glucosylceramidase (Homo sapiens) (UniProt P04062). Nature of the test: Glucocerebrosidase-p2 (AID 348; in the data active means potency below about 10 µM; further: potency means the concentration at half of the fitted maximal effect). Conditions: purified GBA, blue fluorogenic substrate, 40 min. In a few lines: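 Compounds titrated from 0.6 nM upwards against 0.2 nM enzyme in pH 5.9 citric acid/KH2PO4, taurocholate, tween-20; blue fluorogenic substrate 80 uM, 40 min room temperature, stopped and read Ex 365/Em 440 for AC50.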
Chain of Lysosomal acid glucosylceramidase (Homo sapiens) (P04062 whole entry, looked up): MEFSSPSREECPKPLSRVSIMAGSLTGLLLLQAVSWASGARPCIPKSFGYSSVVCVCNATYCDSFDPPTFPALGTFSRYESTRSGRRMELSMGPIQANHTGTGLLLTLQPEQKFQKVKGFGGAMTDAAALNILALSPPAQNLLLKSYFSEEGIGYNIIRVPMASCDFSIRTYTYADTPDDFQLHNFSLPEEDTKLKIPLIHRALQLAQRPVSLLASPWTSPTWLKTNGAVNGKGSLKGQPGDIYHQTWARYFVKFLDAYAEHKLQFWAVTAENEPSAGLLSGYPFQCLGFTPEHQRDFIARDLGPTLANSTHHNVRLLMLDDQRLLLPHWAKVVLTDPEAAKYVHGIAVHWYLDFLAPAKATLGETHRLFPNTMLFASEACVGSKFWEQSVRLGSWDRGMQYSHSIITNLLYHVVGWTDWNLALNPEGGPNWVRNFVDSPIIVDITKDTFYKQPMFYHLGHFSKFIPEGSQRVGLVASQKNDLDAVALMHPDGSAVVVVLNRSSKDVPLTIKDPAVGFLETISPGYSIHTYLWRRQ

Test [2] in a line: AP1 Signaling Pathway (AID 357; active means well fitted curve in either direction with a large enough effect, not every such curve was filed as active;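 further: ME-180 reporter cells stimulated with EGF at its EC50 level; on the % scale 0 is the no-effect control and ±100 the full control effect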). The settings on record: ME-180 AP-1-bla reporter, EGF-induced, beta-lactamase ratio, 5 h; at 7.69 µM (top of the series) unless noted. In a few lines:
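AP-1-bla ME-180 cells, Opti-MEM + 0.5% dialyzed FBS, plated overnight 37 °C. Cpd titration + EC50 EGF, 5 h 37 °C. CCF4 2.5 h RT; ex 405, em 460/530 ratio → %activity, AC50.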

Test [3] deals with Cytochrome P450 1A2 (Homo sapiens) (UniProt P05177). Nature of the test: p450-cyp1a2 (AID 410; calls by dose curve; further: potency means the concentration at half of the fitted maximal effect). The settings on record: recombinant CYP1A2, luciferin-ME demethylation, luminescence; series mostly up to 57 µM. In a few lines:
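Human CYP1A2 (20nM) demethylated Luciferin-ME at its Km (100uM) in 100mM KPO4. After 10 min compound preincubation, NADPH regeneration ran the reaction 60 min at room temperature. Luciferin was read by luminescence, normalized to 57 uM furafylline.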

Test [4] deals with Glucocorticoid receptor (Homo sapiens) (UniProt P04150). Nature of the test: GR-GFP Redistribution (AID 450;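 active means compounds whose dose series gives a full or clear partial fitted curve of increased nuclear translocation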; further: potency means the concentration at half of the fitted maximal effect). The settings on record: U2OS GR-GFP nuclear translocation, laser cytometry, 2 h.
Chain of Glucocorticoid receptor (Homo sapiens) (P04150 whole entry, looked up, the tested form may be a part): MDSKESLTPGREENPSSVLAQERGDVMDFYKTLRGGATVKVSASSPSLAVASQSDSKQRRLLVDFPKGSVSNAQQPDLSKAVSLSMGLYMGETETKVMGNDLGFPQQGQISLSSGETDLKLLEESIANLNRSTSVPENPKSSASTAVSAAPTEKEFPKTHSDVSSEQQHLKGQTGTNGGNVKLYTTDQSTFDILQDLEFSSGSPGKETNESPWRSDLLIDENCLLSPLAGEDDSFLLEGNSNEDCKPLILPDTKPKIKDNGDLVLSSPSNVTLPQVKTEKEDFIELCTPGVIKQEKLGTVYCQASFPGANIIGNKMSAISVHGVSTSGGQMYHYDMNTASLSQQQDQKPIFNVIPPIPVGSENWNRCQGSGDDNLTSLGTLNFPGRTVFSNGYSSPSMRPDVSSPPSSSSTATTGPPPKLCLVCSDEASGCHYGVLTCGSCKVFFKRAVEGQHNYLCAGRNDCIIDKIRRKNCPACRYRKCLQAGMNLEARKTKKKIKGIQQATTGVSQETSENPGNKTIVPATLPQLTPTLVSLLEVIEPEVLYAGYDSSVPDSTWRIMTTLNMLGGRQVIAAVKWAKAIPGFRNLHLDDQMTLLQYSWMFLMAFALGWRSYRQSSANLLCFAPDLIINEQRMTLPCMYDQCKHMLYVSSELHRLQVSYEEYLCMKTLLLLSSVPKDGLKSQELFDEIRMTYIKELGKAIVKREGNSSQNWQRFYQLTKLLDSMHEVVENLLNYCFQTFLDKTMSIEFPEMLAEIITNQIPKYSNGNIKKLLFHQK
Test [5] shares this target. The experiment in a line: GR-EFC Redistribution (AID 451; calls by dose curve; further: potency means the concentration at half of the fitted maximal effect). Conditions: CHO-K1 GR-EFC translocation, beta-gal luminescence, 2 h. The essentials: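 Translocation of GR-ED fusion to nuclear EA restores b-gal, read by luminescence after 1 h room-temperature detection. Engineered CHO-K1 biosensor cells, 1,000/well, exposed 2 h at 37 C to titrations up to 46 uM final.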
Test [6] concerns the target Mitogen-activated protein kinase 10 (Mus musculus) (UniProt Q61831). Nature of the test: JNK3 AlphaScreen Assay (AID 530; active means well fitted curve in either direction with a large enough effect, not every such curve was filed as active;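 further: kinase came from lysate of stimulated human HepG2 cells; signal reports phosphorylation of biotinylated GST-cJun 1-79 at Ser73 with 10 µM ATP; on the % scale 0 is the no-effect control and ±100 the full control effect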). Conditions: JNK3 lysate, c-Jun phosphorylation; series mostly up to 57.1 µM. The essentials:
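Room-temperature AlphaScreen kinase assay; pre-activated HepG2 lysate as JNK3 source, biotin-GST-cJun(1-79) substrate, 10 uM ATP, compound 15 min preincubation.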

The target in test [7] is 3',5'-cyclic-AMP phosphodiesterase 4B (Homo sapiens) (UniProt Q07343). Nature of the test: qHTS Assay for Inhibitors of PDE-IV (AID 607; active means well fitted activation curve with a large enough effect in the main read-out, with a control signal flat, not every such curve was filed as active; further: % of control where 0% means no effect). Conditions: HEK293 ACTOne CNG channel cells, membrane potential fluorescence; series mostly up to 22.9 µM. In a few lines: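 Cell-based read-out of cAMP via a modified cyclic nucleotide-gated channel and membrane potential dye (535/590 nm) in HEK293 cells expressing PDE4 endogenously. Compounds tested up to 22.9 uM final; 100 uM RO 20-1724 reference.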
Chain of 3',5'-cyclic-AMP phosphodiesterase 4B (Homo sapiens) (Q07343 whole entry, looked up): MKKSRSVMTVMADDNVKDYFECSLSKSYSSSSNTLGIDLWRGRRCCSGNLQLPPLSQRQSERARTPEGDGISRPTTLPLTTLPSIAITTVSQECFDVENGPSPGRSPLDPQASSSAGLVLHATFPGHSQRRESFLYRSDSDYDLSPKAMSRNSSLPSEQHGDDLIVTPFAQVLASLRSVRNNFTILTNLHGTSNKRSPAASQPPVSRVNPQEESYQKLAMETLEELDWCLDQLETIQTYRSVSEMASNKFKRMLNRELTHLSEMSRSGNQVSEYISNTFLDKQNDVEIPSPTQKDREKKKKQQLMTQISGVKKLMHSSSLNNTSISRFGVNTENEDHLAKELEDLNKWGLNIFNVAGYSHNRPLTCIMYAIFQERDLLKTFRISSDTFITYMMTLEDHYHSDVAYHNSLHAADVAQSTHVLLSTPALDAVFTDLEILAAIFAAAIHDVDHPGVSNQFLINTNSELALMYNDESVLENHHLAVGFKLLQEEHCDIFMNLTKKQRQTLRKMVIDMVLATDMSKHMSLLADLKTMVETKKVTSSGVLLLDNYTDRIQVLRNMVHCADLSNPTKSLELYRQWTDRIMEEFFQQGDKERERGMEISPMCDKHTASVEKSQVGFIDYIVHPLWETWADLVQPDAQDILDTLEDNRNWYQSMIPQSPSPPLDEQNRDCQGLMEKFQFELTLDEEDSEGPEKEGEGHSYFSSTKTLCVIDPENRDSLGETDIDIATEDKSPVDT
(Quantitative high-throughput screening tests each substance at several concentrations.)

A short description of test [8]: qHTS Assay for Lipid Storage Modulators (AID 1519; calls by dose curve). Conditions: Drosophila S3 cells, BODIPY lipid droplet/cell ratio, laser cytometry, cells loaded with oleic acid; for activity change, negative = inhibition: at 57.5 µM (top of the series). In a few lines: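 Cells seeded at 5,000 per well were treated with compounds over a concentration series and loaded with oleic acid (400 uM, as added). Lipid droplet fluorescence (488 nm excitation, 500-530 nm channel) was read by laser-scanning cytometry and normalized to 20 uM Triacsin C.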

Test [9] has as its target Dual specificity protein kinase CLK4 (Homo sapiens) (UniProt Q9HAZ1). The experiment in a line: qHTS Assay for Inhibitors of CDC-like Kinase 4 (Kinase-Glo Assay) (AID 1770). Further: nearly all actives have a fitted effect of over 65% in size. Further: potency means the concentration at half of the fitted maximal effect. The settings on record: recombinant Clk4, Kinase-Glo ATP depletion luminescence; series mostly up to 66.7 µM. In a few lines: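 Substrate mix (RS peptide 100 uM, ATP 1 uM) dispensed, compound pinned in, then Clk4 added to 25 nM final. Incubated 4.5 h at RT; Kinase-Glo reagent added, luminescence read after 5 min.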

The target is the same in test [10]. Nature of the test: qHTS Assay for Inhibitors of CDC-like Kinase 4 (ADP-Glo Assay) (AID 1771). Further: nearly all actives have a fitted effect of over 70% in size. Further: potency means the concentration at half of the fitted maximal effect. The settings on record: recombinant CLK4, ADP-Glo luminescence; series mostly up to 80 µM. In a few lines: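 Clk4 (25 nM) was incubated 1 hr at room temperature with 100 uM RS repeat peptide and 1 uM ATP in buffer with 2 mM MgCl2, 0.5 mM EGTA, 2.5 mM DTT. ADP formed was quantified by ADP-Glo luminescence.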

Test [11] has the same target. The experiment in a line: qHTS Assay for Inhibitors of CDC-like Kinase 4 (ADP-FP Assay) (AID 1795). Further: nearly all actives have a fitted effect of over 60% in size. Further: potency means the concentration at half of the fitted maximal effect. The settings on record: Transcreener ADP fluorescence polarization; series mostly up to 50 µM. In a few lines: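 Clk4 6.25 nM; RS peptide 100 uM; ATP 1 uM; 25 mM Tris pH 7.5, 10 mM MgCl2; 1 h reaction. ADP detected via antibody/orange tracer FP displacement; TG003 positive control.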

Test [12] deals with Ubiquitin carboxyl-terminal hydrolase 1 (Homo sapiens) (UniProt O94782). Nature of the test: Inhibitors of USP1/UAF1: Pilot qHTS (AID 504865).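 Further: rhodamine fluorescence freed from ubiquitin-rhodamine substrate followed over time; top concentration of the series differs between compounds; on the % scale 0 is the no-effect control and ±100 the full control effect; nearly all actives have a fitted effect of over 35% in size.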 The settings on record: purified USP1/UAF1, Ub-rhodamine cleavage fluorescence; series mostly up to 54.9 µM. In a few lines: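 In 50mM HEPES pH 7.8 containing 0.5mM EDTA, 1mM TCEP, 0.1 mg/ml BSA and 0.01% Tween-20, 1nM USP1/UAF1 is exposed to compound for 15 min, then Ub-Rho (150nM final) is added and fluorescence is read over time.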
Chain of Ubiquitin carboxyl-terminal hydrolase 1 (Homo sapiens) (O94782 whole entry, looked up): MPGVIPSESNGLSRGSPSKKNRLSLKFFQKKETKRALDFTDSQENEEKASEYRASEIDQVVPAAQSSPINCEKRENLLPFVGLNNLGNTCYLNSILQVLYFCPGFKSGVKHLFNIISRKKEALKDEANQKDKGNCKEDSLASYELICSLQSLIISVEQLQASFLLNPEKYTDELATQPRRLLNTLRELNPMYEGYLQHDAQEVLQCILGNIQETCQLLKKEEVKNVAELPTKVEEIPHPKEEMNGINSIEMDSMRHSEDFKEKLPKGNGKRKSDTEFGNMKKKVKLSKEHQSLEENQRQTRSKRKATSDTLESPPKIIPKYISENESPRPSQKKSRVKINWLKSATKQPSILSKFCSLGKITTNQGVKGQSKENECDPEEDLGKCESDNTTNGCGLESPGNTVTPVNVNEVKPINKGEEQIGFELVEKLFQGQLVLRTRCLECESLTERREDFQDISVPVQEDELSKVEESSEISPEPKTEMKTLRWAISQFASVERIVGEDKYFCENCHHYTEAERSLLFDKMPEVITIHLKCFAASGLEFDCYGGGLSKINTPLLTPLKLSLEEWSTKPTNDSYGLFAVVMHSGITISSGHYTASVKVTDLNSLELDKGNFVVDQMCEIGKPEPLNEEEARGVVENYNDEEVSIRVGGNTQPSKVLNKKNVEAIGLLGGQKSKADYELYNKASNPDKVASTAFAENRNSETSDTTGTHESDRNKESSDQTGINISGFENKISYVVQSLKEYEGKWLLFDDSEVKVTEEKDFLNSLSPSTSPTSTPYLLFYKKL

The nature of test [13]: NFAT Signaling Pathway (AID 444; active means well fitted curve in either direction with a large enough effect, not every such curve was filed as active;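 further: carbachol stimulus at about its EC50 of 1 µM final; on the % scale 0 is the no-effect control and ±100 the full control effect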). The settings on record: Jurkat NFAT-bla M1, carbachol, beta-lactamase ratio, 5 h; at 7.69 µM (top of the series) unless noted. In a few lines:
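Read-out: CCF4 FRET ratio (460 nm/530 nm) after 1 h RT dye loading, used for %activity and AC50 from titration series. Cells: Jurkat NFAT-β-lactamase/M1 line, treated with compound plus 1 uM carbachol for 5 h, 37 °C.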

Test [14] can be described thus: Stat Signaling Pathway (AID 446; active means well fitted curve in either direction with a large enough effect, not every such curve was filed as active;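 further: ME-180 cervical cancer cells given 40 pM IL-6 alongside compound; SIE-controlled beta-lactamase reporter measured as 460/530 nm FRET emission ratio; on the % scale 0 is the no-effect control and ±100 the full control effect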). The settings on record: ME-180 SIE beta-lactamase reporter, IL-6 stimulated, 5 h; at 7.69 µM (top of the series) unless noted. In a few lines: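 Reporter line: ME-180 cervical carcinoma, SIE-beta-lactamase. Treatment: compound with 40 pM IL-6, 5 hrs, 37 C, in low-serum OPTI-MEM with 10 mM HEPES pH 7.3. Detection: 460/530 nm fluorescence.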

Test [15] addresses Cytochrome P450 3A4 (Homo sapiens) (UniProt P08684). The experiment in a line: qHTS Assay for Activators of Cytochrome P450 3A4 (AID 885). Further: nearly all actives have a fitted effect of over 65% in size. Conditions: recombinant CYP3A4, Luciferin-PPXE luminescence, 60 min; series mostly up to 57.1 µM. The essentials: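 Signal was normalized against complete inhibition by 57 uM ketoconazole. The reaction used 20nM CYP3A4 with 25uM Luciferin-PPXE, 10-min compound preincubation and a 60-min NADPH-supported step at RT.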

Test [16] is described as follows: qHTS Assay for Identification of Small Molecule Agonists for Hypoxia Response Element Signaling Pathway (AID 914; active means well fitted activation curve with a large enough effect in the signal ratio, with a control signal flat, not every such curve was filed as active; the % refers to the signal ratio; further: potency means the concentration at half of the fitted maximal effect; on activation: % of control where 0% means no effect). The settings on record: ME-180 (cervical carcinoma) HRE-bla reporter, beta-lactamase ratio, CoCl2, 17 h; activation: stronger effect = higher value. In a few lines:
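A beta-lactamase reporter under hypoxia response element control in ME-180 cells served as the system. Compound titrations plus EC50 CoCl2 ran 17 h at 37 degrees Celsius; AC50 values were fitted from %Activity.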

The target in test [17] is Cytochrome P450 3A4 (Homo sapiens) (UniProt P08684). Nature of the test: qHTS Assay for Inhibitors and Substrates of Cytochrome P450 3A4 (AID 884). Further: potency means the concentration at half of the fitted maximal effect; nearly all actives have a fitted effect of over 50% in size. The settings on record: recombinant CYP3A4, Luciferin-PPXE luminescence; series mostly up to 57.1 µM. In a few lines:
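20 nM human CYP3A4 with 25 uM Luciferin-PPXE (at KM) in 200 mM KPO4, preincubated 10 min with compound; NADPH regeneration started a 60 min RT reaction. Luciferin detected by luminescence, normalized to 57 uM ketoconazole as full inhibition.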

Test [18] deals with Cytochrome P450 2C19 (Homo sapiens) (UniProt P33261). Nature of the test: qHTS Assay for Inhibitors and Substrates of Cytochrome P450 2C19 (AID 899). Further: potency means the concentration at half of the fitted maximal effect; nearly all actives have a fitted effect of over 60% in size. The settings on record: recombinant CYP2C19, luciferin-H EGE luminescence; series mostly up to 57.1 µM. In a few lines: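 Luminescence readout of luciferin formed from 10uM Luciferin-H EGE (KM level) by 5 nM CYP2C19 in 50mM KPO4. 60 min NADPH-driven reaction at 37C after 10 min compound preincubation; data scaled to 57uM ketoconazole inhibition.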
Chain of Cytochrome P450 2C19 (Homo sapiens) (P33261 whole entry, looked up): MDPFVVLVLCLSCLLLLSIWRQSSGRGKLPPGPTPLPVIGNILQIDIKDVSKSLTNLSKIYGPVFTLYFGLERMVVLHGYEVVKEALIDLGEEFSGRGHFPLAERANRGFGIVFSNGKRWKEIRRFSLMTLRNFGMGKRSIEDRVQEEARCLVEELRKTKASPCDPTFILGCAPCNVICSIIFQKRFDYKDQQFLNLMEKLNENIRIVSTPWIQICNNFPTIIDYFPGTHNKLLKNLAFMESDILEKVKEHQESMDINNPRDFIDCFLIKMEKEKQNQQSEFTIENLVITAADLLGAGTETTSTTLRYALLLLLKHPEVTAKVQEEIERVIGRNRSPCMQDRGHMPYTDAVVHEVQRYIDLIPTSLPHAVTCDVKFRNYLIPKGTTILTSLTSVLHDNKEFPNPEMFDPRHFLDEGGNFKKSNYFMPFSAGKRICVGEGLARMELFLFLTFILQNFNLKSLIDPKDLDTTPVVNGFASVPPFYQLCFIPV

Setting [19] is: measured here: cell count channel max response.
The mark [20] stands for this setting: measured here: lipid channel max response.

Chain of Cytochrome P450 1A2 (Homo sapiens) (P05177 whole entry, looked up): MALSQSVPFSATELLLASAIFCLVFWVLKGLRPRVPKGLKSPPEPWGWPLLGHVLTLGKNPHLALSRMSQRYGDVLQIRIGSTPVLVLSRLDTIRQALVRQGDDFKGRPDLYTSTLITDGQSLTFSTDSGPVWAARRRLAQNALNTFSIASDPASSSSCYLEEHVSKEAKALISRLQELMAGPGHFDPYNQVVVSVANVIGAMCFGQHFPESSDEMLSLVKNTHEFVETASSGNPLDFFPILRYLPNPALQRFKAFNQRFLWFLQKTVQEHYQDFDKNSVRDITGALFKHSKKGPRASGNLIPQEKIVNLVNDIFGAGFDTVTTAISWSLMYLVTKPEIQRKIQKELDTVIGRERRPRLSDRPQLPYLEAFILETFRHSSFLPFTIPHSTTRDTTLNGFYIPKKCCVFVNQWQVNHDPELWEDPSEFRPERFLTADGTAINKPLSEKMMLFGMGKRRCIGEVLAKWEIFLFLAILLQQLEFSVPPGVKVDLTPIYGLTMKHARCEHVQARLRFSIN
Chain of Cytochrome P450 3A4 (Homo sapiens) (P08684 whole entry, looked up): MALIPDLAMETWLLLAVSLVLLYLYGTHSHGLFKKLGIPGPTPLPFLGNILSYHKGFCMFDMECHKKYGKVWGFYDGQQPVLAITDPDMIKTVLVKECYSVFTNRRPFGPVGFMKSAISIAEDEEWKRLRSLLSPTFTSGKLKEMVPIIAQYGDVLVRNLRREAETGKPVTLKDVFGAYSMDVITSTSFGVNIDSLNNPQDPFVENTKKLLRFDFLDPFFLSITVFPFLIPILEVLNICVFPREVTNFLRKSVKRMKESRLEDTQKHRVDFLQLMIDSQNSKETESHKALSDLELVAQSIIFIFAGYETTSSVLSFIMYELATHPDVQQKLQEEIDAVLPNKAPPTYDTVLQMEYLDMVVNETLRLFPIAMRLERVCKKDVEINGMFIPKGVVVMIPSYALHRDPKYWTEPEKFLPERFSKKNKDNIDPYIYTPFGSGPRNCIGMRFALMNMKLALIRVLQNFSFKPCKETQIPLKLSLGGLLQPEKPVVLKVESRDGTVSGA
Chain of Dual specificity protein kinase CLK4 (Homo sapiens) (Q9HAZ1 whole entry, looked up): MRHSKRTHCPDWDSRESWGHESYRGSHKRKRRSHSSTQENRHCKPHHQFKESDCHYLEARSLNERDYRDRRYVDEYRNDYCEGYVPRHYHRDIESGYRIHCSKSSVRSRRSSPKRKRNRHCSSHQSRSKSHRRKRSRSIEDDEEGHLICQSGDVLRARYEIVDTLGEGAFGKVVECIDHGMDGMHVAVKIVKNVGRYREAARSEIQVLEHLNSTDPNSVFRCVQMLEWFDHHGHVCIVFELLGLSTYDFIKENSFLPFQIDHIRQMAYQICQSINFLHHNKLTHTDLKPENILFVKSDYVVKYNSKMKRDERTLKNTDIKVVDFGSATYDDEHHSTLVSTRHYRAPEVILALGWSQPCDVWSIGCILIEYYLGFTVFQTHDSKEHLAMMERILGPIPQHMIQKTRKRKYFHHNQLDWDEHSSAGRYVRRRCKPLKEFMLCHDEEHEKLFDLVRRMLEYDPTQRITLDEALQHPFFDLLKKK

For `O=c1c(-c2ccc(F)cc2)nc2cnc(N3CCOCC3)nc2n1C1CC1`, the Potency in [1] was > 11.4 µM (inactive); in test [4] it was > 9.22 µM (inactive); in test [5] it was > 46 µM (inactive). The activity change, negative = inhibition is 16.2% (inactive) in test [2] and 5.31% (inactive) in test [8]. The Potency entry in test [3], in test [6], in test [7], in test [9], in test [10] and in test [11] was “inactive” each time. In addition, in test [12], the Potency entry is “inactive”. The max response is 17.4% in test [8] (setting [19]) and 19.7% in [8] (setting [20]).
With `COc1ccc(Oc2ncc3nc(-c4ccc(Cl)cc4)c(=O)n(C4CC4)c3n2)cc1`, the Potency is > 11.4 µM (inactive) in test [1], > 9.22 µM (inactive) in test [4] and > 46 µM (inactive) in test [5]. Besides, the results for the activity change, negative = inhibition in test [2], in test [13] and in test [8] were -19.7% (inactive), 2.73% (inactive) and 4.67% (inactive), respectively. Besides, in test [14], the activity, negative = inhibition was -1.97% (inactive). Also, the Potency entry in test [6], in test [9], in test [10], in test [11] and in [12] was “inactive” throughout. In addition, the max response is -1.25% in test [8] (setting [19]) and 5.63% in test [8] (setting [20]).
As to `CN(C)C(=O)c1ccc(-c2ccc3ncnc(NCc4cccs4)c3c2)cc1`, the Potency was > 11.4 µM (inactive) in test [1]; 15.8 µM (active) in test [3]; > 46 µM (inactive) in [5]; 12.6 µM (active) in [9]; 7.08 µM (active) in [10]; 14.1 µM (active) in test [11]. Also, the activity change, negative = inhibition was -29.4% (inactive) in test [2], 17.3% (inactive) in test [13] and 6.27% (inactive) in [8]. In addition, the activity, negative = inhibition in test [14] was -7.67% (inactive). The Potency result in test [6], in test [15] and in test [12] was “inactive” in each case. Besides, the max response in test [8] (setting [19]) turned out to be 5.7%; in [8] (setting [20]) it was 12.3%.
For `COc1ccccc1-c1ccc2ncnc(NC3CC3)c2c1`, the Potency in test [1] is > 11.4 µM (inactive); in [4] it was > 46 µM (inactive); in test [5], > 46 µM (inactive); in [9], 11.2 µM (active); in test [10], 14.1 µM (active); in test [11], 12.6 µM (active). Further, the figures for the activity change, negative = inhibition in test [2], in [13] and in test [8] were -1.03% (inactive), -1.81% (inactive) and -9.29% (inactive), respectively. For the same compound, the activity, negative = inhibition in [14] was -18.1% (inactive). For the same compound, the Potency result in [6] and in test [12] was “inactive” each time. Also, the activation in [16] is 27.8% (inactive). The max response is -20.8% in test [8] (setting [19]) and -29.7% in [8] (setting [20]).
On to `CN1CCN(c2ncc3nc(-c4cc(F)cc(F)c4)c(=O)n(CCC#N)c3n2)CC1`, for which the Potency was > 11.4 µM (inactive) in [1]; 15.8 µM (active) in test [3]; > 9.22 µM (inactive) in test [4]; > 46 µM (inactive) in [5]; 3.16 µM (active) in [16]. Besides, the Potency result in [6], in test [7], in [15], in test [9], in test [10] and in [11] was “inactive” each time. Further, the Potency result in [12] was “inactive”. The activity change, negative = inhibition in test [8] was 1.36% (inactive). Further, the max response in [8] (setting [19]) is 25.2%; in test [8] (setting [20]) it was 26.1%.
In the case of `COc1cccc(-c2ccc3ncnc(NCCc4c[nH]c5ccc(OC)cc45)c3c2)c1`, the Potency in [1] is > 11.4 µM (inactive); in test [3], 3.98 µM (active); in test [5] it was > 46 µM (inactive); in test [17], 1.26 µM (active); in test [18], 3.16 µM (active); in [9], 5.01 µM (active). The Potency in test [10] was 3.98 µM (active); in test [11], 0.631 µM (active). The activity change, negative = inhibition was -6.66% (inactive) in test [13] and -3.93% (inactive) in test [8]. Also, the Potency entry in test [7], in [15] and in test [12] was “inactive” in each case. Also, the figures for the max response in test [8] (setting [19]) and in test [8] (setting [20]) were -24.6% and -27.9%, respectively.
